The values below come from PubChem BioAssay AID431 (Sanford-Burnham Center for Chemical Genomics, 2006).

Structures are written as SMILES. Out of some 63,000 compounds screened, about 1,100 (1.7%) were called active. The sample as a whole holds a higher share of actives than the screen did. Entries with a potency or affinity are not part of this list. Unmarked numbers belong to inactive results.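 Rule for the calls: active = compounds whose percent cytotoxicity in the single-dose primary screen, scaled between solvent and toxic-drug controls, exceeds 50; inactive = the rest.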

This test in a line: viability loss of HPDE-C7K cells – cell-based, fluorescence, HTS, primary screen (AID 431).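 Note: 0% = DMSO solvent wells and 100% = doxorubicin-treated wells.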 Particulars: HPDE-C7K KRASV12 cells, Alamar Blue viability, 48 h; at 10 µM; stronger effect = higher value.
Take `COc1ccc(CC(=O)Nc2c3c(nn2-c2cccc(C)c2C)CS(=O)C3)cc1OC` (centres undefined): the cytotoxicity was 0.8%.

`CCOC(=O)c1ccc(N=c2sc(C(=O)OC)cc(=O)n2C2CC2)cc1`: the cytotoxicity is 14.1%.

Regarding `COc1ccc2[nH]c(=O)c(C(c3nnnn3C(C)(C)C)N(Cc3ccco3)CC3CCCO3)cc2c1` (centres undefined), the cytotoxicity was -29.6%.

On to `Cc1ccc(NC(=O)CC(O)(C(F)(F)F)C(F)(F)F)c(Br)c1`, for which the cytotoxicity is -6.8%.

`CC(C)CNS(=O)(=O)c1ccc(CCC(=O)N2CCN(Cc3ccccc3)CC2)cc1`: the cytotoxicity is -1.6%.

In the case of `O=C(Nc1ccc2oc(-c3ccccc3F)nc2c1)c1cncc(Br)c1`, the cytotoxicity is 14.2%.

For `COc1ccc(-c2nc3ccccc3s2)cc1O`, the cytotoxicity was -3.4%.

Turning to `COc1cc(C2C(C(=O)OC(C)C)=C(C)Nc3ncnn32)cc(OC)c1OC` (centres undefined), the cytotoxicity was 3.4%.

For `COc1ccc(N(C(=O)c2ccc(S(=O)(=O)N3CCOCC3)cc2)C2C=CS(=O)(=O)C2)cc1` (centres undefined), the cytotoxicity is -10.3%.

`Cc1ccc2nc(Nc3nc(C)cc(C(F)(F)F)n3)nc(C)c2c1`: the cytotoxicity is -18.7%.

On to `COc1cccc2cc(C(=O)C3=C(O)C(=O)N(CCCN4CCOCC4)C3c3ccncc3)oc12` (centres undefined), for which the cytotoxicity is 3.9%.

`CC(C)C1CC(c2csc(N)n2)CCO1` (centres undefined): the cytotoxicity was 7.1%.

In the case of `CCOC(=O)c1ccc(NC(=O)N2CCc3ccccc32)cc1`, the cytotoxicity was 16.1%.

On to `Cc1nc(NC(=O)c2oc3ccccc3c2C)sc1C(=O)N(C)C`, for which the cytotoxicity is 12.9%.

Turning to `CCOC(=O)c1ccc(-n2[nH]c(-c3ccccc3)cc2=O)cc1`, the cytotoxicity was 58.5% (active).

On to `COc1ccc(NS(=O)(=O)c2ccc(Oc3ncccn3)cc2)cc1`, for which the cytotoxicity is 18.2%.

For the compound `COc1ccc(N2CCN(C(c3ccccc3)c3nnnn3Cc3ccc(F)cc3)CC2)cc1` (centres undefined), the cytotoxicity is -7.5%.

For `CCOc1cc(C(=O)O)cc(Cl)c1OCC#N`, the cytotoxicity is -16.2%.

For `CCOc1ccccc1NC(=O)Cn1nnc(C(=O)NCc2ccco2)c1N`, the cytotoxicity was 55.3% (active).

For `COc1ccc(C2CC(c3cc(Br)ccc3F)n3nnnc3N2)cc1` (centres undefined), the cytotoxicity is 1.9%.

Take `CC1CCN(CCNC(=O)C2CCCN(S(=O)(=O)c3cccc4nonc34)C2)CC1` (centres undefined): the cytotoxicity was -4.5%.

Consider `Cc1ccc(Nc2nc(N)nc(CN3CCN(c4ccccc4)CC3)n2)cc1Cl`, for which the cytotoxicity was 54.7% (active).

On to `CCOC(=O)c1cc2c(=O)n3cccc(C)c3nc2n(CCc2ccccc2)c1=N`, for which the cytotoxicity is -6.7%.

Turning to `COc1ccc(C(=O)c2c[nH]c3ccccc23)cc1`, the cytotoxicity is 15.5%.

On to `O=C(CSc1nc2ccccc2o1)Nc1ccccc1`, for which the cytotoxicity is -14.6%.

As for `O=C(Cn1ncc2c1-c1ccccc1OC2)N(Cc1ccco1)C1CCCCC1`, the cytotoxicity was 2.4%.

Regarding `Cc1cc(N2CCN(C(c3ccccc3)c3ccc(Cl)cc3)CC2)n2ncnc2n1` (centres undefined), the cytotoxicity was 8.1%.

As for `C=COCCNC(=O)C1CC(=O)N(c2ccc(C)cc2)C1` (centres undefined), the cytotoxicity was 13.2%.

Regarding `COc1cccc(Oc2cn[nH]c2-c2ccc(O)cc2O)c1`, the cytotoxicity was 43.9%.

In the case of `Cc1ccc(O)c(CC(C)C)n1`, the cytotoxicity was 5.8%.

As for `Cc1nc(NCC2CCCO2)c2nnn(Cc3ccccc3)c2n1` (centres undefined), the cytotoxicity is -0.3%.

Turning to `O=C(Cn1c(=O)oc2ccccc21)N1CCCCC1`, the cytotoxicity was -21%.

As to `CC(C)c1nc(SCc2c(F)cccc2Cl)c2c(=O)n(C)c(=O)n(C)c2n1`, the cytotoxicity was 70.4% (active).

`CCOC(=O)c1ccc(N=c2sc(C(=O)OC)cc(=O)n2Cc2ccco2)cc1`: the cytotoxicity is 119% (active).

Regarding `CCCCCC(=O)O[C@]1(C(C)=O)CC[C@H]2[C@@H]3CCC4=CC(=O)CC[C@]4(C)[C@H]3CC[C@@]21C`, the cytotoxicity was 118% (active).

As to `O=C1c2ccccc2C(O)N1Cc1ccco1` (centres undefined), the cytotoxicity is -9%.

As to `Brc1ccc2ncnc(Nc3ccc(N4CCOCC4)cc3)c2c1`, the cytotoxicity is -4.9%.

For `CCOC(=O)c1ccc(NC(=O)CCc2nc(-c3ccccc3)no2)cc1`, the cytotoxicity is -8%.

Regarding `O=C(Nc1ccc(Cl)cc1)N1CCN(c2ccc3nnc(-c4ccc(F)cc4)n3n2)CC1`, the cytotoxicity is 58.7% (active).

For `Cc1cc(NS(=O)(=O)c2ccc(NC(=O)Nc3ccccc3)cc2)no1`, the cytotoxicity was -21%.

Consider `CCOC(=O)CSc1nc2ccsc2c(=O)n1C1CCN(C(=O)OCC)CC1`, for which the cytotoxicity was 8%.

Consider `O=C(Nc1ccc(S(=O)(=O)N2CCOCC2)cc1)c1ccc(Br)o1`, for which the cytotoxicity was -9.2%.

Turning to `N#CC1=C(SCC(=O)NC2CC2)NC(=O)C(C#N)C12CCCCC2` (centres undefined), the cytotoxicity was -27.1%.

Take `Cc1occc1C(=O)Nc1cc(C(F)(F)F)ccc1Cl`: the cytotoxicity was -12.7%.

Take `Cc1ccc2[nH]c3c(N4CCCCCC4)ncnc3c2c1`: the cytotoxicity is 30.4%.

Regarding `Cn1c(NCCCN2CCOCC2)nc2c1c(=O)n(Cc1ccc(Cl)c(Cl)c1)c(=O)n2C`, the cytotoxicity is 54.6% (active).

`CC1Oc2ccccc2N(Cc2ccccc2F)C1=O` (centres undefined): the cytotoxicity was 3.3%.

In the case of `CCc1ccccc1NC(=O)C(CC)Sc1nc2cc3c(cc2c(=O)n1Cc1ccco1)OCO3` (centres undefined), the cytotoxicity was 10.9%.

Consider `CCc1ccc(NC(=O)C2CC=CCC2C(=O)O)cc1` (centres undefined), for which the cytotoxicity was -3.7%.

On to `O=C(NC1CCCCC1)C(c1ccccc1F)N(Cc1ccco1)C(=O)Cn1nnc2ccccc21` (centres undefined), for which the cytotoxicity was 65.1% (active).

Regarding `C=CCOc1ccc(/C(O)=C2\C(=O)C(=O)N(CCOC)C2c2cccnc2)cc1` (centres undefined), the cytotoxicity was -14%.

For `CC(C)(C)c1ccc(Cn2nnc3c(=O)[nH]c(C4CCN(C(=O)Cc5cccs5)CC4)nc32)cc1`, the cytotoxicity was 8.5%.

`O=C1CC(N2CCN(c3ccc(S(=O)(=O)N4CCCC4)cc3)CC2)C(=O)N1c1ccc(F)cc1` (centres undefined): the cytotoxicity is -0.7%.

Consider `O=C(CSc1nc(-c2ccccc2)cc(=O)[nH]1)N1CCOCC1`, for which the cytotoxicity is 8.9%.

As to `COc1cccc(N2CC(O)Cn3c2nc2c3c(=O)n(CCCc3ccccc3)c(=O)n2C)c1` (centres undefined), the cytotoxicity was 7.7%.

As for `C=CCn1c(N)c(-c2nc3ccccc3n2C)sc1=S`, the cytotoxicity was 50.1% (active).

With `COc1ccc2nc3c(cc2c1)c(NC(=O)c1cccs1)nn3CC(C)C`, the cytotoxicity was 52.8% (active).

As to `O=C(c1ccco1)N1CCN(c2nc(C(F)(F)F)nc3c2nnn3Cc2ccccc2)CC1`, the cytotoxicity is -16.9%.

On to `CCN1CCN(c2ncc(C(=O)Nc3cc(Cl)ccc3OC)c3ccccc23)CC1`, for which the cytotoxicity is 75.3% (active).

`COc1cccc(NC(=O)c2ccccc2-c2nc(-c3ccccc3)no2)c1`: the cytotoxicity was 25.4%.

Turning to `O=C(c1ccc2ccccc2c1)N1CCN(c2ccc(O)cc2)CC1`, the cytotoxicity was 65.9% (active).

Regarding `CCn1c(Cc2ccccc2)nnc1SCC(=O)Nc1nc2ccccc2s1`, the cytotoxicity was 8.8%.

For `O=C(NCC1(N2CCOCC2)CCCCC1)c1ccc(Cl)c(S(=O)(=O)NCc2ccco2)c1`, the cytotoxicity is -5.8%.

For the compound `COc1ccc(N2CCN(C(=O)CN=C3NS(=O)(=O)C(c4ccc(C)cc4)=C3C)CC2)cc1`, the cytotoxicity is -1.4%.

For the compound `Nc1c(C(=O)NC2CCCCC2)c2nc3ccccc3nc2n1/N=C/c1ccco1`, the cytotoxicity was 4.7%.

Take `CNCCCC12CCC(c3ccccc31)c1ccccc12`: the cytotoxicity is 73.1% (active).

On to `COc1ccccc1-n1nnnc1SCc1ccccc1`, for which the cytotoxicity was -10.6%.

For `O=C(O)C1CCCCC1C(=O)Nc1ccc(Cl)cc1Cl` (centres undefined), the cytotoxicity was -0.5%.

`Cc1c(C(=O)OC2CCC(C)CC2)[nH]c2c1C(=O)CCC2` (centres undefined): the cytotoxicity was 0.1%.

For the compound `CCOc1ccc(NS(=O)(=O)c2ccc3[nH]c(=O)oc3c2)cc1`, the cytotoxicity is 11.8%.

`CCN(CC(=O)Nc1ccc2c(c1)OCCO2)Cc1cc(=O)oc2c(C)c(C)ccc12`: the cytotoxicity was 9.3%.

Consider `CCn1c(=O)c(C(=O)NCCc2ccccc2)c(O)c2ccccc21`, for which the cytotoxicity is -11.5%.

Take `CCc1sc(C(=O)NC)cc1Br`: the cytotoxicity is -2.9%.

With `Nc1nncn1C(=O)CCc1ccccc1`, the cytotoxicity was 4%.

Turning to `COc1cc(OC)cc(-n2nnnc2SCC(=O)N2CCCC2)c1`, the cytotoxicity is -16%.

As to `CSc1nc2ccc(S(=O)(=O)NC3CCCCC3)cc2s1`, the cytotoxicity was 6.2%.

`O=S(=O)(Nc1cccnc1)c1ccc2c(c1)OCCO2`: the cytotoxicity is 1.8%.

For `CCOC(=O)N1CCC(NC(=O)C2=C(C)C(=O)OC23CCC(C)CC3)CC1` (centres undefined), the cytotoxicity was -10.3%.

Consider `FC(F)(F)c1cc(-c2ccco2)nc(NCc2ccccc2)n1`, for which the cytotoxicity was 8.4%.

Consider `CCCNc1nc2c(c(=O)[nH]c(=O)n2C)n1CCC(C)C`, for which the cytotoxicity was 9%.

`O=C(COn1nnc2ccc(C(F)(F)F)cc21)Nc1nnc(-c2ccccc2)o1`: the cytotoxicity was 59.2% (active).

Take `Cc1ccc(C)c(S(=O)(=O)NCc2cccnc2)c1`: the cytotoxicity was 52% (active).

For `O=C(CSc1nc(-c2ccco2)cc(C(F)(F)F)n1)Nc1cccnc1`, the cytotoxicity is -0.8%.

As for `CCCn1nnc(NC(=O)c2cc3ccccc3o2)n1`, the cytotoxicity was -13.2%.

On to `CCCC(=O)N1CCN(c2ccc(NC(=O)c3cc4ccccc4o3)cc2)CC1`, for which the cytotoxicity was -19%.

On to `CCOc1ccc(-c2cc(C(=O)N3CCN(C)CC3)c3ccccc3n2)cc1`, for which the cytotoxicity is -12.4%.

Turning to `CCOC(=O)NC1(C(F)(F)F)C(=O)NC(C)=C1C#N` (centres undefined), the cytotoxicity was 2.9%.

For the compound `CCN1C(=O)c2cccc3c(S(=O)(=O)Nc4ccccc4OC)ccc1c23`, the cytotoxicity was 15.9%.

Turning to `Cc1cccc(OCCCN2CCCCCC2)c1`, the cytotoxicity is 18.4%.

Turning to `Cc1ccc(C2C(C#N)=C(N)Oc3nc(-c4ccccc4)[nH]c32)o1` (centres undefined), the cytotoxicity is 0.6%.

Turning to `CCCOCCOC(=O)c1[nH]c2c(c1C)C(=O)CC(c1cc(OC)ccc1OC)C2` (centres undefined), the cytotoxicity was 53.5% (active).

Turning to `Cc1nnc(SCc2cc(=O)[nH]c(Nc3nc(C)c4ccccc4n3)n2)s1`, the cytotoxicity is 3.9%.

Consider `COC(=O)c1c(NC(=O)c2ccoc2C)sc2c1CCC2`, for which the cytotoxicity is -18%.

As for `Cc1cnc(NC(=O)COc2ccccc2)s1`, the cytotoxicity was 1.6%.

`O=C(CN1C(=O)C2C3C=CC(C3)C2C1=O)N1CC(=O)N(CCc2ccccc2)C(=O)C1` (centres undefined): the cytotoxicity is -4.4%.

`Cc1ccnc(SCCn2c(N3CCC(C)CC3)nc3c2c(=O)[nH]c(=O)n3C)n1`: the cytotoxicity was 5.9%.

As for `O=C1CC(c2cccc(Cl)c2)Cc2nc(N3CCN(c4ccccc4)CC3)ncc21` (centres undefined), the cytotoxicity was 61.6% (active).

As to `CCOc1ccc2[nH]c(O)c(NC(C)=O)c2c1`, the cytotoxicity was -16.9%.

For `CCOC(=O)c1ccc(N2C(=O)CC(Sc3nnc(C)s3)C2=O)cc1` (centres undefined), the cytotoxicity was -5.1%.
